Assay results from the supplement of paper PMC13380429.

Experiments:
[1] = tested on: Vero E6 infected with SARS-CoV-2; assay: morphology score (similarity to uninfected cells); higher = more like uninfected cells; conditions: 24 h
[2] = tested on: Vero E6 infected with SARS-CoV-2; assay: SARS-CoV-2 infection rate relative to infected DMSO; higher = more infection, active = 60 or less; conditions: 24 h

Row | SMILES | morphology score [1] | SARS-CoV-2 infection rate [2]
1 | CSCC[C@H](NC(=O)[C@H](Cc1ccccc1)NC(=O)CNC(=O)CNC(=O)[C@@H](N)Cc1ccc(O)cc1)C(=O)O [metenkephalin] (10 µM) | 0.247 | 91% (inactive)
2 | O=[N+]([O-])c1ccc2nc(COCc3nc4ccc([N+](=O)[O-])cc4[nH]3)[nH]c2c1 (10 µM) | -0.00439 | 94.5% (inactive)
3 | Cc1cc(C)nc(NS(=O)(=O)c2ccc(N)cc2)n1 [sulfamethazine] (10 µM) | 0.0855 | 111% (inactive)
4 | O=C(NC(=O)c1c(F)cccc1F)Nc1cc(Cl)c(OC(F)(F)C(F)C(F)(F)F)cc1Cl (stereo unspecified) [lufenuron] (10 µM) | -0.0435 | 111% (inactive)
5 | C#CCN1C(C)=C(C(=O)OC)C(c2cccc([N+](=O)[O-])c2)C(C(=O)OCC)=C1C (stereo unspecified) (10 µM) | 0.0591 | 87.5% (inactive)
6 | Cc1ccc2c(c1)C(=O)[C@]1(O)CCN(c3ccccc3)C1=N2 (racemic) [blebbistatin-(+/-)] (10 µM) | 0.464 | 90.8% (inactive)
7 | Nc1nc(F)nc2c1ncn2[C@@H]1O[C@H](COP(=O)(O)O)[C@@H](O)[C@@H]1O [fludarabine-phosphate] (10 µM) | 0.103 | 82.5% (inactive)
8 | Cc1ccc(OCCSc2ncccn2)c(Br)c1 (10 µM) | 0.0756 | 104% (inactive)
9 | Cc1cc(Nc2cc(N3CCN(C)CC3)nc(Sc3ccc(NC(=O)C4CC4)cc3)n2)n[nH]1 [tozasertib] (10 µM) | 0.292 | 119% (inactive)
10 | O=S(=O)(c1ccccc1)c1cnc2c(N3CCNCC3)cccc2c1 (10 µM) | -0.0691 | 106% (inactive)
11 | CN(C)CCOc1cc(-c2cn[nH]c2)ccc1NC(=O)C1COc2ccccc2O1 (stereo unspecified) (0.833333 µM) | 0.294 | 76.5% (inactive)
12 | Cc1ccc2c(c1CCC(=O)O)CC[C@@H](NS(=O)(=O)c1ccc(Cl)cc1)C2 [terutroban] (10 µM) | 0.115 | 112% (inactive)
13 | CC(C)(CO)Cc1cc(C(C)(C)C)c(O)c(C(C)(C)C)c1 (10 µM) | -0.127 | 108% (inactive)
14 | CN(C)CCOC(c1ccc(Cl)cc1)c1ccccn1 (stereo unspecified) [carbinoxamine] (10 µM) | 0.075 | 96% (inactive)
15 | CCCC(=O)Nc1ccc(OCC(O)CNC(C)C)c(C(C)=O)c1 (stereo unspecified) [acebutolol] (10 µM) | -0.0282 | 113% (inactive)
16 | O=C(c1ccc(F)cc1)C1CCN(CCn2c(=O)[nH]c3ccccc3c2=O)CC1 [ketanserin] (10 µM) | 0.144 | 106% (inactive)
17 | CCS(=O)(=O)N(Cc1cccnc1)c1cccc(-c2ccc(C#N)cc2)c1 (10 µM) | 0.372 | 87% (inactive)
18 | Fc1cc(-c2cccc3ncc(-c4cnn(C5CCNCC5)c4)nc23)cc(F)c1CN1CCOCC1 (0.833333 µM) | 0.0457 | 116% (inactive)
19 | CCn1cc(C(=O)O)c(=O)c2cnc(N3CCNCC3)nc21 [pipemidic-acid] (10 µM) | 0.136 | 102% (inactive)
20 | CCOC(=O)Nc1ccc2c(c1)N(C(=O)CN(C)C)c1ccccc1CC2 [tiracizine] (10 µM) | -0.162 | 111% (inactive)
21 | CN(C)[C@@H]1C(O)=C(C(N)=O)C(=O)[C@@]2(O)C(O)=C3C(=O)c4c(O)ccc(Cl)c4[C@@](C)(O)[C@H]3C[C@@H]12 (10 µM) | 0.129 | 102% (inactive)
22 | C1CCC(C(CC2CCCCN2)C2CCCCC2)CC1 (stereo unspecified) [perhexiline] (0.833333 µM) | -0.219 | 114% (inactive)
23 | COc1cc2nccc(Oc3ccc(NC(=O)NC4CC4)c(Cl)c3)c2cc1C(N)=O [lenvatinib] (10 µM) | 0.239 | 100% (inactive)
24 | Clc1ccc(CCCOCCCN2CCCCC2)cc1 [pitolisant] (10 µM) | 0.243 | 81% (inactive)
25 | CN(CCOc1ccc(C[C@H](Nc2ccccc2C(=O)c2ccccc2)C(=O)O)cc1)c1ccccn1 (10 µM) | 0.317 | 70% (inactive)
26 | NCCS [cysteamine] (10 µM) | -0.0321 | 112% (inactive)
27 | CCn1cc(C(=O)O)c(=O)c2cnc(N3CCCC3)nc21 [piromidic-acid] (10 µM) | 0.0342 | 99.5% (inactive)
28 | CC(C)(C#N)c1ccc(N2C(=O)OCc3cnc4ccc(-c5cnc6ccccc6c5)cc4c32)cc1 (10 µM) | 0.22 | 104% (inactive)
